Data published in PubChem BioAssay (NCI).
About 83,000 compounds went through this panel and 20% of them were active in at least one assay; those are over-represented in the sample as a whole.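 Testing used 96-well plates and a 48-hour single-concentration exposure. Example: -40 means 40% of the starting cells died.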 Unmarked numbers belong to inactive results. Calls of active or inactive are those of the source. How the source made its calls: active means growth percent below 10; inactive means the rest.

Experiments:
Experiment in all cases: NCI-60 one-dose screen, 48 h (100 = growth as untreated, 0 = no growth, -100 = all killed)
Conditions in all cases: 10 µM unless noted
SR leukemia = test system: SR leukemia
RPMI-8226 leukemia = test system: RPMI-8226 leukemia
OVCAR-8 ovarian = test system: OVCAR-8 ovarian
OVCAR-5 ovarian = test system: OVCAR-5 ovarian
OVCAR-4 ovarian = test system: OVCAR-4 ovarian
SK-OV-3 ovarian = test system: SK-OV-3 ovarian
IGROV1 ovarian = test system: IGROV1 ovarian
OVCAR-3 ovarian = test system: OVCAR-3 ovarian
HS 578T breast = test system: HS 578T breast
NCI/ADR-RES ovarian = test system: NCI/ADR-RES ovarian
T-47D breast = test system: T-47D breast
BT-549 breast = test system: BT-549 breast
MDA-MB-435 melanoma = test system: MDA-MB-435 melanoma
SW-620 colon = test system: SW-620 colon
MCF7 breast = test system: MCF7 breast
HCC-2998 colon = test system: HCC-2998 colon
KM12 colon = test system: KM12 colon
HCT-116 colon = test system: HCT-116 colon

SMILES	growth (SR leukemia)	growth (RPMI-8226 leukemia)	growth (OVCAR-8 ovarian)	growth (OVCAR-5 ovarian)	growth (OVCAR-4 ovarian)	growth (SK-OV-3 ovarian)	growth (IGROV1 ovarian)	growth (OVCAR-3 ovarian)	growth (HS 578T breast)	growth (NCI/ADR-RES ovarian)	growth (T-47D breast)	growth (BT-549 breast)	growth (MDA-MB-435 melanoma)	growth (SW-620 colon)	growth (MCF7 breast)	growth (HCC-2998 colon)	growth (KM12 colon)	growth (HCT-116 colon)
CCN1C(=O)C(C)C=C(C)C=C1C (configuration not stated)	110%	115%	102%	106%	119%	106%	106%	92.6%	102%	119%	102%	124%	114%	114%	106%	103%	100%	
NC(=O)c1ccc[n+](Cc2ccccc2)c1	109%	89.9%	103%	96.2%	102%	113%	111%	107%	98.5%		106%	118%	98.2%	102%	103%	102%	102%	99.9%
CCN(CC)C(=O)O/N=C(/C)c1ccccc1	104%	105%	93.3%	103%	80.7%	111%	126%	109%	123%	103%	110%		104%	106%	97.1%	104%	102%	104%
CCC1N=C(N)N=C(N)N1c1ccc(Cl)cc1 (configuration not stated)	88.9%	87.5%	74.4%	119%	103%	108%	66.6%	104%	97%		95.7%	100%	79.5%	72.3%	91.3%	95.4%	97.4%	61.1%
COc1cc(C)c(Cl)cc1C1=NN(c2ccc(S(N)(=O)=O)cc2)C(/C=C/c2ccccc2)C1 (configuration not stated)	66.7%	35.8%	31.7%	104%	28.1%	88.8%	45.8%	51.7%	86.8%		17.5%	107%	62.5%	43.9%	23.3%	74.9%	34.8%	11.5%
Cc1ccncc1NC=O	93.8%	99.9%	104%	110%	108%	110%	114%		109%	107%	102%	132%	105%	99.2%	95.9%	113%	103%	108%
COc1ncnc2[nH]cc(CN3CCN(c4ccc(F)cc4)CC3)c12	105%	103%	100%	102%	115%	104%	102%	114%	97.5%		104%	107%	91.9%	108%	103%	104%	109%	111%
COc1ccc(Oc2nc(Nc3ccc(N4CCOCC4)cc3)ncc2NC(=O)Nc2cccc(OC)c2)cc1	74.2%	56.8%	50.3%	103%	75.8%	87%	76.2%	68.4%	60.5%	85.2%		34.3%	60.2%	67.5%	88.6%	40.3%		19%
ClC1(Cl)C2CCCCCCC21 (configuration not stated)	108%	106%	123%	116%	109%	118%	107%	120%	91.8%		108%	101%	104%	107%	98.5%	114%	109%	110%
C=C1C(=O)O[C@H]2[C@H]1CC/C(COC(=O)NCc1cn(C)c3ccccc13)=C\CC[C@@]1(C)O[C@@H]21	6.96% (active)	-29.3% (active)	4.58% (active)	23%	12%	60.2%	0.634% (active)		49.6%	19%	-54.1% (active)	-54.3% (active)	-30.4% (active)	-48.4% (active)	3.65% (active)	49.1%	39.5%	-97.2% (active)
CS(=O)(=O)c1ccc(Cl)c([N+](=O)[O-])c1	18.6%	70.3%	107%	108%	111%	104%	38.5%	9.6% (active)	73.3%	101%		111%	99.1%	67.9%	107%	109%	75.3%	105%
COC1(OC)C2(Cl)CCC1(Cl)C(Cl)=C2Cl	98.6%	103%	94.6%	105%	103%	104%	106%	112%	99.9%		98.3%	117%	99.9%	120%		103%	106%	105%
S=C(S)Oc1cccc2cccnc12	87.7%	106%	108%	108%	92.2%	100%	86.1%	120%	96.2%	106%		98.4%	104%	105%	95.8%	113%	109%	95.9%
COc1cnc2c(c1)C(=O)c1c-2n(CCCN2CCNCC2)c(=O)c2cc(Cl)ccc12	-48.7% (active)	-64.9% (active)	-58.9% (active)	-96.1% (active)	53.4%	14.5%	51.4%	-90.5% (active)	66.3%	48.1%		45.7%	0.312% (active)	-84.5% (active)	-74.9% (active)	54.4%	11.8%	-100% (active)
N/C(=N\OC(=O)c1ccccc1)C(C(=O)NOC(=O)c1ccccc1)C1CCCCC1 (configuration not stated)	4.57% (active)	41.5%	65.8%	92.2%	72.8%	108%	-56.2% (active)		26.7%	45.2%	72.1%	74.4%	38.9%	82.1%	65.6%	98%	19.9%	36.7%
COc1cc(C2CC(c3ccccc3)=NN2C=O)ccc1Oc1ccnc2cc(Cl)ccc12 (configuration not stated)	50.4%	32.1%	38.7%	84.2%	35%	86.6%	80.1%	69.9%	76.2%	22.9%		46%	36%	87.9%	50.5%	87.4%	49.9%	54.7%
COc1ccc(/C=C/c2nc3ccccc3c(=O)n2-c2ccc(C#Cc3ccc(C(C)(C)C)cc3)cc2C)c(OC)c1	42%	52%	110%	120%	97.9%	103%	109%	87.5%		105%	85.5%	99.4%	91.8%	86.7%	105%	97.2%	88.1%	69%
